# In the library only some 6.6% were active in any assay of this set; here they are far more common.
# Bead autofluor: compound fluorescence in toxin protease inhibitor counterscreen. fluorescence intensity (no concentration beside the values). compound autofluorescence counterscreen, microsphere flow cytometry; hits give high values. 3.1% of 360,000 active. AID 624483; in the data active = fluorescence intensity above about 16000; inconclusive = no clear call, values can overlap the other calls
# Anthrax LF inh2: blocks Bacillus anthracis lethal factor protease; multiplex microsphere protease cleavage assay, LF; 0.12% of 360,000 active; AID 588501; P15917; inhibition, % at 10 µM; note: plate controls were buffer without enzyme for full effect and enzyme alone for no effect
# Target sequence (P15917 whole entry, looked up): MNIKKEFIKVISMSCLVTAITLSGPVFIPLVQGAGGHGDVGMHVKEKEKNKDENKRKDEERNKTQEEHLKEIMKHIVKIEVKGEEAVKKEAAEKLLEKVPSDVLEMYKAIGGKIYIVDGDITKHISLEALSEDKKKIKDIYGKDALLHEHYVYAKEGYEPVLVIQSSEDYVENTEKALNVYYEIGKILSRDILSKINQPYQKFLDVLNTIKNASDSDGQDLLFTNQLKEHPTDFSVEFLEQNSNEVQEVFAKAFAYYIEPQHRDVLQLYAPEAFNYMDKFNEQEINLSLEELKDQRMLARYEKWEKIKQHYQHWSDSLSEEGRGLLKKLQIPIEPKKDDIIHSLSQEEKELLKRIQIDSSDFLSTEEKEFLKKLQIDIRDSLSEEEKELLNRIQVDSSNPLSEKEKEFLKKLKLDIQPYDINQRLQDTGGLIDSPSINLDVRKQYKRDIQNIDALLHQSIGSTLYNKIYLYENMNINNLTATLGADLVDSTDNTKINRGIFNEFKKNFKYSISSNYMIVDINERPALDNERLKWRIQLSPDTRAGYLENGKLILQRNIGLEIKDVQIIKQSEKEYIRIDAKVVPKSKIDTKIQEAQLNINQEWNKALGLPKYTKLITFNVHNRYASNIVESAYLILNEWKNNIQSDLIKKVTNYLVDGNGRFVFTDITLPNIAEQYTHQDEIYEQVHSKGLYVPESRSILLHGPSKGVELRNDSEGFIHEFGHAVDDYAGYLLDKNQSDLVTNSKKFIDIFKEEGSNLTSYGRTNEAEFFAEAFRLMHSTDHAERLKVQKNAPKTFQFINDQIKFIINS
# FBA Mtb inh: Mtb fructose-bisphosphate aldolase inhibition; purified M. tuberculosis FBA, fluorescence read-out; inhibition, % at 1 µM; 2.3% of 360,000 active; in the data active = inhibition above about 27%;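 note: 0% = vehicle and 100% = reference inhibitor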
# BoNT-F LC inh: inhibitors of Botulinum neurotoxin F light chain protease; Multiplex microsphere protease cleavage assay, flow cytometry; inhibition, % at 10 µM; 0.22% of 360,000 active; in the data active = inhibition above about 35%, passing the limit was not always enough; inconclusive = no clear call, values can overlap the other calls; note: plate controls were buffer without enzyme for full effect and enzyme alone for no effect
# GDH-TPI counter: GDH-TPI coupled enzyme inhibition counter-screen; GDH-TPI coupled enzyme counterscreen, NADH absorbance; inhibition, % at 4.8 µM; 1.2% of 360,000 active; AID 588335; in the data active = inhibition above about 30%;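 note: 0% = DMSO wells and 100% = wells lacking the enzyme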
# BoNT A protease: blocks Botulinum neurotoxin A light chain protease; inhibition, % at 10 µM; multiplex microsphere protease substrate cleavage, flow cytometry; 0.17% of 360,000 active; note: plate controls were buffer without enzyme for full effect and enzyme alone for no effect
# * = called active by the depositor; ? = inconclusive; . = no result shown; + = active, no number. Cut-off read from the data, not from the text of the source, unless noted: active = inhibition above about 30%; inconclusive = no clear call, values can overlap the other calls; inactive = below that.
SMILES,Bead autofluor,Anthrax LF inh2,FBA Mtb inh,BoNT-F LC inh,GDH-TPI counter,BoNT A protease
O=C(O)C1CC(O)CN1c1nc(Cl)ccc1[N+](=O)[O-] (stereo not drawn),4879,-2,-2,-2,-1,-1
O=C(c1cccc(S(=O)(=O)N2CCCC2)c1)c1nnc(-c2ccncc2)o1,9411,2,-2,1,2,1
COCCNC(=O)c1ccccc1NC(=O)COc1ccccc1,20130*,2,-2,4,-13,2
C[C@H](NC(=O)NCc1cccs1)C(=O)O,21235*,3,8,7,-2,3
Cc1ccc2cc(C)c(N3CCN(c4ccccn4)CC3)nc2c1,23535*,-4,-1,-3,7,0
CN(C)c1nc(Cl)nc(N(C#N)CCOc2ccccc2)n1,3972,-4,-1,-2,-2,0
Cc1ccc2nc(N/N=C/c3ccco3)cc(C)c2c1,2833,-2,10,-6,13,-1
CC(=O)c1ccc(NC(=S)NC(=O)/C=C/c2ccco2)cc1,.,.,-2,.,51*,.
COc1ccc2c(c1)CC=C1C2CCC2(C)C(=O)C(=NO)CC12 (stereo not drawn),3906,0,0,-7,1,0
COc1ccc(C2/C(=C(\O)c3cccc(OC)c3)C(=O)C(=O)N2c2ccccn2)cc1 (stereo not drawn),23419*,-2,-2,-6,11,?
Cc1ccc(C2C(=O)N(C3CCCC3)CC(=O)N2C2CCCCC2)cc1 (stereo not drawn),18594*,-4,-1,0,-6,2
CC(NC(=O)CNC(=O)C(Cc1ccccc1)NC(=O)OCc1ccccc1)C(N)=O (stereo not drawn),3232,-2,-1,1,-1,-1
Cc1c(Cc2ccccc2)c(=O)oc2cc(OCC(=O)N3CCC(C(N)=O)CC3)ccc12,5490,6,124*,8,16,1
COc1ccc(S(=O)(=O)N2CCOc3ccccc32)cc1,3102,2,154*,1,-3,-2
CC(=O)Nc1c(S(=O)(=O)c2ccccc2)c2nc3ccccc3nc2n1Cc1ccccc1,2838,-1,148*,1,11,1
O=S(=O)(c1ccc(-c2csc(-c3cccnc3)n2)cc1)N1CCCCC1,22447*,-4,0,-2,9,0
CCCc1cc(=O)oc2cc(OCC(=O)NCC(O)c3ccccc3)ccc12 (stereo not drawn),5462,0,13,2,14,0
CC(=O)OC1(C)C=Cc2ccccc2C1=NS(=O)(=O)c1ccccc1 (stereo not drawn),3390,0,-3,-2,0,0
COc1cc(/C=C(\CC(=O)O)c2nc3ccccc3s2)cc(OC)c1O,4659,2,7,-1,39*,-1
O=C(Nc1nc(-c2ccccc2)ns1)c1cccs1,22042*,-1,0,-6,11,-5
O=S(=O)(c1cccs1)N1CN(Cc2cccs2)c2nc3ccccc3nc21,?,2,103*,2,17,1
CCCCn1c(CN2CCN(c3cccc(Cl)c3)CC2)nc2c1c(=O)[nH]c(=O)n2C,12895,-5,-3,-10,3,-1
CCOc1ccc2nc(NC(=S)NCc3ccccc3)sc2c1,20242*,0,0,2,11,2
CC(=O)Nc1cccc(-c2csc(C(C)(NC(C)=O)c3ccccc3)n2)c1 (stereo not drawn),2922,3,0,-8,10,0
CC1CC(C)CN(CC(=O)c2c[nH]c3ccccc23)C1 (stereo not drawn),7467,0,0,36*,2,2
SMILES,Bead autofluor,Anthrax LF inh2,FBA Mtb inh,BoNT-F LC inh,GDH-TPI counter,BoNT A protease
C/C(=N\Nc1c([N+](=O)[O-])c(C)nn1C)c1ccc(F)cc1F,5194,-5,0,-6,33*,-1
CCC(C)Sc1ccc([C@@H]2[C@@H]3C(=O)N(C)C(=O)[C@@H]3[C@]3(C(=O)OC)CCCCN23)cc1 (stereo partly drawn),3716,-6,3,2,5,0
Clc1ccc(-c2nnc3n2-c2ccccc2SC3)cc1,6289,10,-2,-3,5,0
NC(=S)NNc1ccc(Cl)c(Cl)c1,5158,2,-2,8,-1,0
CN(c1ccccc1)c1nc(N)c([N+](=O)[O-])c(NCCO)n1,5228,2,-3,-6,26,1
CC(C)(C)c1ccc(CC(=O)N2CCC2(C)C(=O)NS(=O)(=O)c2ccccc2Cl)cc1 (stereo not drawn),3821,-5,3,-6,-6,-1
O=C(CC12CC3CC(CC(C3)C1)C2)NCc1ccncc1,16408*,-4,2,-3,10,-1
Cc1ccc(C(=O)NCCN(C)C)c(C)c1,2816,2,3,?,7,1
Cc1c(NC(=O)COC(=O)CSc2ccc([N+](=O)[O-])cc2)c(=O)n(-c2ccccc2)n1C,7195,-4,-3,-13,16,-1
CNC(=O)c1ccc(-c2ccc(OC)cc2)s1,2114,-5,+,-16,26,-1
COCCNC(=O)Cn1cc(C(=S)N2CCOCC2)c2ccccc21,4342,0,1,2,2,0
CC(C)(C)N1C(=O)NC(=O)/C(=C\c2ccc3c(c2)CCN3CCCCl)C1=O,?,4,1,?,32*,4
Cc1ccnc2nc(C(=O)Nc3nc4ccccc4s3)nn12,3472,-3,6,2,41*,0
CCC(=O)Nc1ccc(Oc2ccc3c(c2)C(=O)N(c2ccc(O)cc2)C3=O)cc1,21982*,0,-2,1,27,?
CCCc1cc(C(F)(F)F)c(C#N)c(=O)[nH]1,4136,-5,156*,?,11,-1
COc1ccc(NC(=O)CN(C2CCCCC2)S(C)(=O)=O)cc1Cl,21935*,-2,1,-5,-11,-3
COc1ccc(NC(=O)CSc2nnc(-c3ccccn3)n2N)cc1,9304,-24,-2,35*,-9,34*
CCOc1cc(C(c2c(C)[nH][nH]c2=O)c2c(C)[nH][nH]c2=O)ccc1OC(=O)c1cccc([N+](=O)[O-])c1,19908*,0,-3,-4,1,3
NS(=O)(=O)c1cccc(NC(=O)/C=C/c2cccs2)c1,4436,-3,-2,-5,18,0
C/C(=C\C(=O)c1ccccc1)Nc1ccc(N2CCOCC2)cc1,9633,-16,3,-14,7,-2
COc1cc(NC(=O)c2cc3nc(C4CC4)cc(C(F)(F)F)n3n2)c(OC)cc1Cl,24788*,-3,2,-3,8,-4
COc1cc(Cl)ccc1OCc1cc(C(=O)NCCCN2CCCC2=O)no1,5012,0,-2,-2,3,0
